OPRM1-OPRD1 inv – inverse agonist of human OPRM1-OPRD1 heterodimerization; P35372+P41143; cell-based MOR-DOR heterodimer luminescence, inverse agonism; inhibition, % at 9.3 µM; 340,000 compounds, 0.21% hits; in the data active = inhibition above about 22%, passing the limit was not always enough;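 also: 0% = cells with DMSO and 100% = wells without cells with DMSO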
HTR5A ag ctr – activates human HTR5A in OPRM1-OPRD1 agonist counter-screen; P47898; HTR5A agonist assay, luminescence, cell-based; activation, % at 9.3 µM; 340,000 compounds, 0.61% hits; in the data active = activation mostly above about 9.5%, no sharp cut-off; inactive = mostly below about 7.6%;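 also: 0% = cells with vehicle only and 100% = reference agonist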
Target sequence (P47898 whole entry, looked up): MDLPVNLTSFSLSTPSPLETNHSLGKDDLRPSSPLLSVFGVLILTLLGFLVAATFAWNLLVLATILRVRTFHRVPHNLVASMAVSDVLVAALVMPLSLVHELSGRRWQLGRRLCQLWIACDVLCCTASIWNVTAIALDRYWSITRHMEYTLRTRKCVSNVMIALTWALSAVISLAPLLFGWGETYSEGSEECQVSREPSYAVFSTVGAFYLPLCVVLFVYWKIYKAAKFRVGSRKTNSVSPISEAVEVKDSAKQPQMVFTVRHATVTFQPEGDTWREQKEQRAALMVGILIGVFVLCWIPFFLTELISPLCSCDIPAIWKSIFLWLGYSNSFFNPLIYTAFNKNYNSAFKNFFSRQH
MOR-DOR ag – agonists of human mu-delta opioid receptor heterodimerization; AID 504326; P35372+P41143; activation, % at 9.3 µM; 340,000 compounds, 0.3% hits; cells, OPRM1-OPRD1 heterodimerization, luminescence;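 also: 0% = vehicle-treated cells and 100% = reference agonist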
HTR5A inv ctr – inverse agonist of human HTR5A in OPRM1-OPRD1 counter-screen | inhibition, % at 9.3 µM | HTR5A cell line, luminescence, inverse agonism | 340,000 compounds, 0.083% hits | P47898; in the data active = inhibition mostly above about 23%, no sharp cut-off; inactive = mostly below about 18%;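 also: 0% = cells with DMSO and 100% = no-cell wells with DMSO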
OPRM1-D1 ag cf – confirmation of human OPRM1-OPRD1 heterodimerization agonists | activation, % at 9.3 µM | 830 compounds, 45% hits | AID 504904 | cells, MOR-DOR heterodimerization, luminescence complementation | shares compounds with MOR-DOR ag;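 also: 0% = vehicle-treated cells and 100% = reference agonist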
HTR5A ag counter – counter-screen for OPRM1-OPRD1 agonists: human HTR5A agonism; 830 compounds, 8% hits; HTR5A agonist counterscreen, cell luminescence; activation, % at 9.3 µM; shares compounds with MOR-DOR ag; in the data active = activation above about 17%;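 also: 0% = vehicle-treated cells and 100% = reference agonist response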
Numbers without * were called inactive; i = inactive; / = no result given. Sampled rows, rich in hits. Any-hit rate of the full collection: about 1.1%. Rule as the data show it, unless noted: active = activation above about 18%; inactive = the rest.

SMILES	OPRM1-OPRD1 inv	HTR5A ag ctr	MOR-DOR ag	HTR5A inv ctr	OPRM1-D1 ag cf	HTR5A ag counter
COC(=O)NCC(c1ccc2c(c1)OCO2)N1CCN(c2ccc(OC)cc2)CC1 (stereo not given)	-422	4	79*	-3	0	-4
N#CCC(=O)N/N=C/c1cn(Cc2ccc(Cl)cc2Cl)c2ccccc12	-103	5	20*	-6	2	9
Cc1ccc(C)c(N2CCN(C(=S)Nc3ccc4nc(N5CCN(C)CC5)cc(C)c4c3)CC2)c1	-91	9	18*	-27	22*	4
COc1ccc(CC(=O)Oc2ccc(Cl)cc2Br)cc1S(=O)(=O)N1CCOCC1	17	1	-3	-2	/	/
CCOC(=O)CN1C(=O)N[C@@H](CCc2ccccc2)[C@H](C(=O)OC)[C@H]1C	6	8	-1	-21	/	/
C=CCOc1cccc(C(=O)/C=C2/C(=O)Nc3ccccc32)c1	11	4	-2	-15	/	/
COCCN(Cc1ccccc1)C(=O)c1c(C)nn(-c2ccccc2)c1C	12	-4	-2	8	/	/
O=C(CSc1ncn[nH]1)Nc1ncc(C(F)(F)F)cc1Cl	3	2	0	-5	/	/
CC(C)c1ccc(NC(=O)N(CCc2nc3ccccc3[nH]2)C2CCCC2)cc1	-148	2	25*	-9	37*	0
Cc1cccc(NC(=S)NCC(c2cccnc2)N(C)C)c1C (stereo not given)	i	-4	416*	10	412*	4
O=C1NCN(c2ccccc2)C12CCN(CCCC(c1ccc(F)cc1)c1ccc(F)cc1)CC2	-166	6	31*	-22	0	5
NC(=O)C1CCN(C(=S)NCCc2ccccc2)CC1	5	0	-1	0	/	/
CCOC(=O)C1(CC2CCCCO2)CCN(Cc2nc3ccccc3[nH]2)CC1 (stereo not given)	-148	-4	29*	10	27*	3
O=C(NCc1ccccc1OC(F)(F)F)C1CCC(=O)N(C2CC2)C1 (stereo not given)	14	7	-3	-16	/	/
Cc1cc(C)c(-c2cc(C(=O)Nc3cc(C)ccc3C)[nH]n2)c(O)c1	-95	4	20*	-15	10	0
CN(C)C(CNC(=O)c1ccc2nc[nH]c2c1)c1ccccc1 (stereo not given)	-126	4	25*	-12	7	8
CC1=CC(C)(C)N=C(Nc2nc(C)c3cc(C)cc(C)c3n2)N1	-94	5	19*	12	21*	2
CN1C[C@@H]2[C@@H]3C(=O)N(C)C(=O)[C@@H]3[C@](C)(C1=O)N2C(=O)c1ccc(C(F)(F)F)cc1	22	1	-4	-3	/	/
CC(Sc1nnc(Cc2cccs2)n1C)C(=O)Nc1ccc(C(N)=O)cc1 (stereo not given)	-12	9	2	-28	/	/
COc1ccc(/C=C(/C(=O)c2cccs2)N2C=CC=CC2=C(C#N)C#N)cc1	6	-6	-1	7	/	/
CCN(CC)S(=O)(=O)c1ccc(C(=O)Nc2cccc(C)c2)cc1	-6	2	1	0	/	/
O=C(Nc1ccc(Nc2ccccc2)cc1)c1c(Cl)cccc1Cl	-1	-2	0	28	/	/
CC(=O)c1ccc(S(=O)(=O)NCc2ccc(C(=O)NCC(c3ccccc3)N(C)C)cc2)cc1 (stereo not given)	-292	4	55*	-11	49*	-4
CCc1ccc(OCC(=O)Nc2ccc(S(=O)(=O)N3CCCC3)cc2)c(Br)c1	-104	-3	19*	-13	1	-5
CCN(C[C@H]1N[C@@](Cc2ccccc2)(C(=O)OC)[C@H]2C(=O)N(Cc3ccccc3)C(=O)[C@@H]12)C(=O)Nc1ccc(C(F)(F)F)cc1	-45	0	10	1	/	/
SMILES	OPRM1-OPRD1 inv	HTR5A ag ctr	MOR-DOR ag	HTR5A inv ctr	OPRM1-D1 ag cf	HTR5A ag counter
COc1ccc(C(CNC(=O)c2cccc(NS(=O)(=O)c3ccc(C)c(F)c3)c2)N(C)C)cc1 (stereo not given)	-363	-3	70*	7	1	-2
COc1cc(C(=O)N(CCc2ccccc2)C2=CC3CCC(C2)N3C)cc(OC)c1OC (stereo not given)	-75	-5	18*	11	0	0
Cc1cc(Br)ccc1NC(=O)CN(C)Cc1cccs1	-24	2	4	-21	/	/
CCCC(NCC(O)COc1ccc(-c2ccccc2)cc1)c1ccccc1 (stereo not given)	-120	11	22*	16	13	8
COc1ccc(CN2CCN(CC(O)Cn3c4ccccc4c4ccccc43)CC2)cc1 (stereo not given)	-105	-2	21*	6	24*	-2
COc1cc(C(=O)NNC(=O)c2ccccc2Br)ccc1OCC(=O)N1CCOCC1	6	-3	-1	8	/	/
COc1ccc2nc3cc(Cl)ccc3c(Nc3cc(C(C)C)c(O)cc3C)c2c1	-110	2	20*	-9	15	3
CCn1nc(C(=O)OCC(=O)c2c[nH]c3ccccc23)c2ccccc2c1=O	4	0	-1	-1	/	/
CC(=O)Nc1ccc(S(=O)(=O)NC2=C(N3CCN(Cc4ccccc4)CC3)C(=O)c3ccccc3C2=O)cc1	-288	-2	55*	7	69*	-7
COC(=O)COc1ccc(C(C2C(=O)CC(C)(C)CC2=O)C2C(=O)CC(C)(C)CC2=O)cc1	13	4	-3	-16	/	/
CCc1ccc(Nc2n[n+](-c3ccccc3)c(-c3c(Cl)cccc3Cl)s2)cc1	-153	12	27*	-5	73*	10
O=S(=O)(c1ccc(OC(F)(F)F)cc1)N1CCCC(N2CCOCC2)C1 (stereo not given)	1	2	0	-8	/	/
COc1ccc2[nH]c3c(=O)n4c(nc3c2c1)SCC4	3	0	0	1	/	/
COc1ccc(C(CNC(=O)c2cccc(NS(=O)(=O)c3ccccc3)c2)N(C)C)cc1 (stereo not given)	-246	2	46*	-11	29*	2
COc1ccccc1-c1cccc([C@@H]2C[C@H]3[C@H](CON3C)CN2C(=O)CCc2ccccc2)c1	7	-1	-1	6	/	/
CC(=O)C1=C(c2ccc(Br)cc2)C(=O)c2ccccc2C1=O	-178	11	33*	-28	26*	11
O=C1C(O)=CC(=C(c2ccccc2)c2ccccc2)c2ccccc21	-100	-4	20*	16	-1	-16
Cc1cc(C(=O)COC(=O)c2ccc(O)cc2O)c(C)n1-c1ccccc1	-47	9	12	12	/	/
Cc1ccc(CNC(=O)c2cc(Cl)cc(Cl)c2)n1C	5	2	-1	-7	/	/
COc1ccc(OC)c(N(CC(=O)Nc2cccnc2)S(=O)(=O)c2ccc(C)cc2)c1	-368	5	65*	-9	47*	0

Bioassay records from PubChem.
